Legend:
[1] = tested on: Vero E6 infected with SARS-CoV-2; assay: morphology score (similarity to uninfected cells); higher = more like uninfected cells; settings: 24 h
[2] = tested on: Vero E6 infected with SARS-CoV-2; assay: SARS-CoV-2 infection rate relative to infected DMSO; higher = more infection, active = 60 or less; settings: 24 h

| SMILES | morphology score [1] | SARS-CoV-2 infection rate [2] |
| --- | --- | --- |
| CC(C)NC[C@@H](O)c1ccc(O)c(O)c1 (racemic) [isoprenaline] (0.833333 µM) | 0.241 | 100% (inactive) |
| CC(C)c1cc(-c2ccc(F)c3ccccc23)nc(N)n1 (10 µM) | 0.153 | 108% (inactive) |
| O=C(NCCNCC(O)COc1ccc(O)cc1)N1CCOCC1 (stereo not drawn) [xamoterol] (10 µM) | 0.0295 | 110% (inactive) |
| COC(=O)C1=C(C)NC(C)=C(C(=O)OCCN(C)Cc2ccccc2)C1c1cccc([N+](=O)[O-])c1 (stereo not drawn) [nicardipine] (10 µM) | 0.0181 | 103% (inactive) |
